Compounds with a hit are over-represented: about 19% of the library has one in this group of screens.
TDP1 cell noCPT – qHTS for Inhibitors of human tyrosyl-DNA phosphodiesterase 1 (TDP1): qHTS in cells in absence of CPT; DT40 Tdp1-/- hTDP1 cells, no CPT, ATP luminescence, 48 h; Potency, µM (top dose mostly 46.2 µM), hits mostly inhibitors; 420,000 tested, 15% active; AID 686978, 2013; note: nearly all actives have a fitted effect of over 55% in size
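Chicken DT40 Tdp1-/- cells complemented with human TDP1, screened without camptothecin (DMSO vehicle only), 400 cells/well. Compounds pin-transferred, cells incubated at 37 °C for at least 48 hr. Growth read as ATP-dependent luminescence (CellTiter-Glo, 30 min at RT).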
DT40 TDP1 CPT – DT40-hTDP1 cell growth loss with CPT. AID 686979. Potency, µM (top dose mostly 46.2 µM), hits mostly inhibitors. 420,000 tested, 12% active. chicken DT40 Tdp1-/-;hTDP1 cells + 20 nM CPT, ATP luminescence, 48 h; note: nearly all actives have a fitted effect of over 55% in size
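Cell growth measured by CellTiter-Glo luminescence after a minimum 48 h, 37 C compound exposure with 20 nM CPT in Tdp1-knockout DT40 cells stably expressing hTDP1, seeded 400/well; qHTS titration format.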
IL1B secr inh – inhibitors of inflammasome signaling (IL-1 beta secretion) | THP-1 LPS/ATP IL-1B secretion, AlphaLISA, 16 h; stronger effect = lower value | activity change, % at 57.5 µM | 360,000 tested, 4.7% active | AID 743279; in the data active = activity change below about -50%; inconclusive = mostly about -30% to -49%
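THP-1 cells pretreated 1 hr with compounds (up to 57.5 uM final), then stimulated with LPS (250 ng/mL final) plus ATP (1.25 mM final); secreted IL-1B measured by AlphaLISA after 16 hr, decreased signal indicating inhibition.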
HT1080NT lethal – kills 2HG-producing HT-1080-NT fibrosarcoma cells. HT-1080-NT fibrosarcoma viability, CellTiter-Glo ATP luminescence, 48 h. Potency, µM (doses to about 46.1 µM), actives largely listed as cytotoxic. 360,000 tested, 1.6% active;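 note: NT is the 2HG producing partner of a matched IDH1 knockdown line; nearly all actives have a fitted effect of over 55% in size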
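A 48-hour cytotoxicity screen used HT-1080-NT cells plated 2 hours before compound delivery. ATP-based CellTiter-Glo luminescence measured viability, normalized to DMSO and no-cell controls.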
HT1080 IDH1KD tx – kills HT-1080 cells with IDH1 knockdown | HT-1080 IDH1 knockdown viability, ATP luminescence, 48 h | Potency, µM (series often up to 46.1 µM), usual class: cytotoxic | 360,000 tested, 2% active | AID 686971
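In this qHTS, HT-1080 cells depleted of IDH1 are exposed for 48 h at 37 °C to compound titrations. Toxicity is scored from CellTiter-Glo luminescence, with DMSO as full viability and medium alone as none.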
uPA surface inh – inhibitors of cell surface uPA generation | cell surface uPA generation assay, qHTS | 330,000 tested, 0.31% active | Potency, µM (highest dose often 38.3 µM), most hits filed as inhibitors; active = well fitted inhibition curve with a large enough effect; inconclusive = small, poorly fitted or top-dose-only effect; inactive = no such curve, though single readings can be large or run the other way; tested in mouse RAW 264.7 cells; note: nearly all actives have a fitted effect of over 55% in size
Numbers stand for hits; [ ] = another dose, or the depositor's remark. Unless noted, calls come from the whole dose curve; as a rule, active = well fitted curve in the direction sought with a large enough effect; inconclusive = small, poorly fitted or top-dose-only effect, or another doubt; inactive = no such curve, though single readings can be large; an effect the other way counts as inactive or inconclusive.

`CCCOc1ccc(/C=N/Nc2ccccc2[N+](=O)[O-])c(O)c1` gave TDP1 cell noCPT 12µM, DT40 TDP1 CPT 10µM, IL1B secr inh inactive, HT1080NT lethal inactive, HT1080 IDH1KD tx inconclusive and uPA surface inh inactive.
CCc1ccc(Nc2c([N+](=O)[O-])c(=O)oc3ccccc23)cc1 was read as TDP1 cell noCPT 7.3µM, DT40 TDP1 CPT inconclusive, IL1B secr inh inconclusive, HT1080NT lethal inactive, HT1080 IDH1KD tx inactive and uPA surface inh inactive.
O=C1c2ccccc2-c2c1c1ccccc1c(=O)n2-c1ccccc1 was read as TDP1 cell noCPT 12µM, DT40 TDP1 CPT 12µM, IL1B secr inh inactive, HT1080NT lethal inactive, HT1080 IDH1KD tx inactive and uPA surface inh inactive.
For Cc1cc(C)nc(SCC(=O)Nc2ncc(Cc3cccc(Cl)c3)s2)n1 the results were TDP1 cell noCPT 18µM, DT40 TDP1 CPT inconclusive, IL1B secr inh inactive, HT1080NT lethal inactive, HT1080 IDH1KD tx inconclusive and uPA surface inh inactive.
`N#Cc1ccc(C23CC4(C2)[C@H](CN(Cc2ccc(-c5ccccc5)cc2)[C@@H]4c2ccccc2)C3c2ccc(C(F)(F)F)cc2)cc1` (stereo partly drawn) gave TDP1 cell noCPT inconclusive, DT40 TDP1 CPT 16µM, IL1B secr inh inactive, HT1080NT lethal inactive, HT1080 IDH1KD tx inactive and uPA surface inh inactive.
For Cc1ccc(NC(=O)Cn2cnc3sc(C(=O)NCc4ccco4)c(C)c3c2=O)cc1Cl the results were TDP1 cell noCPT inconclusive, DT40 TDP1 CPT inconclusive, IL1B secr inh inactive, HT1080NT lethal inconclusive and HT1080 IDH1KD tx inconclusive.
Screening CC(C)CN1C(Nc2ccccc2)=NC[C@@H]1C returned TDP1 cell noCPT inactive, DT40 TDP1 CPT inactive, IL1B secr inh inactive, HT1080NT lethal inactive, HT1080 IDH1KD tx inactive and uPA surface inh inactive.
For CCCCN1C(=O)C(CC(=O)NC2CC2)CC(C(=O)N2CCOCC2)=C1C (stereo not drawn) the results were TDP1 cell noCPT inactive, DT40 TDP1 CPT inactive, IL1B secr inh inactive, HT1080NT lethal inactive and HT1080 IDH1KD tx inactive.
`CC(O)CNc1nc2ccccc2n1-c1ncnc2sc3c(c12)CCC3` (stereo not drawn) gave TDP1 cell noCPT 29.1µM, DT40 TDP1 CPT 16.4µM, IL1B secr inh inconclusive, HT1080NT lethal inconclusive, HT1080 IDH1KD tx inconclusive and uPA surface inh inactive.
For O=C(c1ccc(Cl)c(S(=O)(=O)N2CCCCC2)c1)N1CCCCC1 the results were TDP1 cell noCPT inactive, DT40 TDP1 CPT inconclusive, IL1B secr inh inactive, HT1080NT lethal inactive, HT1080 IDH1KD tx inactive and uPA surface inh inactive.
Screening CC(C)c1ccc(NC(=O)Cc2cn(C)c3ccccc23)cc1 returned TDP1 cell noCPT 16.4µM, DT40 TDP1 CPT inactive, IL1B secr inh inactive, HT1080NT lethal inactive, HT1080 IDH1KD tx inactive and uPA surface inh inactive.
Screening Cn1c(CNC(=O)c2ccco2)nnc1SCCOc1ccccc1 returned TDP1 cell noCPT inactive, DT40 TDP1 CPT inactive, IL1B secr inh inactive, HT1080NT lethal inactive, HT1080 IDH1KD tx inactive and uPA surface inh inactive.
For COc1ccc(OC)c(C(=O)N2CCC(n3nccc3NC(=O)CC(C)C)CC2)c1 the results were TDP1 cell noCPT inactive, DT40 TDP1 CPT inactive, IL1B secr inh inactive, HT1080NT lethal inactive, HT1080 IDH1KD tx inactive and uPA surface inh inconclusive.
`Cc1ccccc1-c1cnc(C(O)c2ccc(Cl)cc2C)[nH]1` (stereo not drawn) gave TDP1 cell noCPT inconclusive, DT40 TDP1 CPT inconclusive, IL1B secr inh inactive, HT1080NT lethal inconclusive and HT1080 IDH1KD tx inactive.
Cc1ccc(CNC(=O)CN(c2cccc(C)c2C)S(=O)(=O)c2ccccc2)cc1 was read as TDP1 cell noCPT 16µM and DT40 TDP1 CPT 16µM.
Screening CCc1nc2ccc(C(=O)NCCc3c[nH]c4ccccc34)cn2c1N(C)Cc1ccc(N(C)C)cc1 returned TDP1 cell noCPT inconclusive, DT40 TDP1 CPT inconclusive, IL1B secr inh inactive, HT1080NT lethal inactive and HT1080 IDH1KD tx inactive.
For CCOc1ccccc1CNC(=O)C(CC)n1nc(C)c2c(C)n(-c3ccccc3)nc2c1=O (stereo not drawn) the results were TDP1 cell noCPT inconclusive and DT40 TDP1 CPT 18µM.
`COc1ccc(N2C(=O)c3ccccc3NC(=O)C2C(=O)Nc2ccc3c(c2)OCCO3)cc1` (stereo not drawn) gave TDP1 cell noCPT inactive, DT40 TDP1 CPT inconclusive, IL1B secr inh inactive, HT1080NT lethal inactive and HT1080 IDH1KD tx inactive.
Screening Cc1ccc(S(=O)(=O)N2CCN(C(=O)Cn3cnc4c3c(=O)n(C)c(=O)n4C)CC2)cc1C returned TDP1 cell noCPT inactive, DT40 TDP1 CPT inactive, IL1B secr inh inactive, HT1080NT lethal inactive, HT1080 IDH1KD tx inactive and uPA surface inh inactive.
Screening COc1ccc(CCN(C)Cc2cccc3ccccc23)cc1OC returned TDP1 cell noCPT inactive, DT40 TDP1 CPT inconclusive, IL1B secr inh inactive, HT1080NT lethal inactive, HT1080 IDH1KD tx inactive and uPA surface inh inactive.
`CCN(C(=O)c1ccc(Cl)cc1[N+](=O)[O-])c1ccccc1C` gave TDP1 cell noCPT 15µM, DT40 TDP1 CPT 16µM, IL1B secr inh inactive, HT1080NT lethal inactive, HT1080 IDH1KD tx inactive and uPA surface inh inactive.
O=C(Nc1ccc(F)cc1)C(c1cc2ccccc2o1)N1CCN(C(=O)c2ccco2)CC1 (stereo not drawn) was read as TDP1 cell noCPT inconclusive, DT40 TDP1 CPT inactive, IL1B secr inh inconclusive, HT1080NT lethal inactive and HT1080 IDH1KD tx inactive.
CCN(CC(=O)Nc1ccc(NC(C)=O)cc1)C(=O)C1(c2ccc(Cl)cc2)CCC1 was read as TDP1 cell noCPT inconclusive, DT40 TDP1 CPT inactive, IL1B secr inh inactive, HT1080NT lethal inactive and HT1080 IDH1KD tx inactive.
For COc1ccccc1NC(=O)c1cc2c(CO)cnc(C)c2oc1=Nc1cc(OC)c(OC)c(OC)c1 the results were TDP1 cell noCPT inactive, DT40 TDP1 CPT inactive, IL1B secr inh inactive, HT1080NT lethal inactive, HT1080 IDH1KD tx inactive and uPA surface inh inactive.
Screening COc1cc(/C=N/NC(=O)C2COc3ccccc3O2)ccc1O (stereo not drawn) returned TDP1 cell noCPT inactive, DT40 TDP1 CPT inactive, IL1B secr inh inactive, HT1080NT lethal inactive, HT1080 IDH1KD tx inactive and uPA surface inh inactive.
Cc1cc(NC(=O)CCC(=O)N(CC(=O)NC2CCCC2)c2cccc(F)c2)no1 was read as TDP1 cell noCPT inactive, DT40 TDP1 CPT inactive, IL1B secr inh inactive, HT1080NT lethal inactive, HT1080 IDH1KD tx inactive and uPA surface inh inactive.
For CC1=C(C(=O)OC(C)C)C(c2cccc(F)c2)n2ncnc2N1 (stereo not drawn) the results were TDP1 cell noCPT 16.4µM, DT40 TDP1 CPT 14.6µM, IL1B secr inh inactive, HT1080NT lethal inactive, HT1080 IDH1KD tx inactive and uPA surface inh inactive.
